These results are taken from ChEMBL document CHEMBL1961873, “Compounds: GSK PKIS; Assays: Nanosyn kinase panel” (2012).

Test [1] concerns the target High affinity nerve growth factor receptor (Homo sapiens) (UniProt P04629). Particulars: at 1 µM.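 Also: each value is the mean percent inhibition of TRKA.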
The target of test [2] is BDNF/NT-3 growth factors receptor (Homo sapiens) (UniProt Q16620). Particulars: at 0.1 µM.
The target is the same in test [3]. Particulars: at 1 µM.
In test [4] the target is NT-3 growth factor receptor (Homo sapiens) (UniProt Q16288). Particulars: at 0.1 µM.
Chain of NT-3 growth factor receptor (Homo sapiens) (Q16288 32-839 limits assumed): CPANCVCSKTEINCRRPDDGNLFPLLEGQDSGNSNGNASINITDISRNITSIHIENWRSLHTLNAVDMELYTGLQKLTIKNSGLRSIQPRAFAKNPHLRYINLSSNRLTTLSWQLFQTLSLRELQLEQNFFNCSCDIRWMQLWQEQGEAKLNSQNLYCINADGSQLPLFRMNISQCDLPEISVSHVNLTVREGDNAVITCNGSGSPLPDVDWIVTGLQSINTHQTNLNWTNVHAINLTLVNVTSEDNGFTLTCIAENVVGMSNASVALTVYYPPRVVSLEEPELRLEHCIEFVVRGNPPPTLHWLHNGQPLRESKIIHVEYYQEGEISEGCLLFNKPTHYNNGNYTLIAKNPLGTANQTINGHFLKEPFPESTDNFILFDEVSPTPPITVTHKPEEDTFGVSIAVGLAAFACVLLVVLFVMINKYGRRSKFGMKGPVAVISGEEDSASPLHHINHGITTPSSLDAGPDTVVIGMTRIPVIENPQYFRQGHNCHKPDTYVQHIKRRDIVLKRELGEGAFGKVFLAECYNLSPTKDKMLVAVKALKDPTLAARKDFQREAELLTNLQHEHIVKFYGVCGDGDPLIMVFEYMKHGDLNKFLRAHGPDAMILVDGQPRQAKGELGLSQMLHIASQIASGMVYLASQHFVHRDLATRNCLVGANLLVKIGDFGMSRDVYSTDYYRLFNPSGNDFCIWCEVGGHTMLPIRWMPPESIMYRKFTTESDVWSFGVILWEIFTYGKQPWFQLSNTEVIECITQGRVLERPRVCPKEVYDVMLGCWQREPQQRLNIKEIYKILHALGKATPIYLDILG
Test [5] has the same target. Particulars: at 1 µM.
Test [6] concerns the target T1, Tyrosine-protein kinase TXK (Homo sapiens) (UniProt P42681).
T1 sequence (whole entry): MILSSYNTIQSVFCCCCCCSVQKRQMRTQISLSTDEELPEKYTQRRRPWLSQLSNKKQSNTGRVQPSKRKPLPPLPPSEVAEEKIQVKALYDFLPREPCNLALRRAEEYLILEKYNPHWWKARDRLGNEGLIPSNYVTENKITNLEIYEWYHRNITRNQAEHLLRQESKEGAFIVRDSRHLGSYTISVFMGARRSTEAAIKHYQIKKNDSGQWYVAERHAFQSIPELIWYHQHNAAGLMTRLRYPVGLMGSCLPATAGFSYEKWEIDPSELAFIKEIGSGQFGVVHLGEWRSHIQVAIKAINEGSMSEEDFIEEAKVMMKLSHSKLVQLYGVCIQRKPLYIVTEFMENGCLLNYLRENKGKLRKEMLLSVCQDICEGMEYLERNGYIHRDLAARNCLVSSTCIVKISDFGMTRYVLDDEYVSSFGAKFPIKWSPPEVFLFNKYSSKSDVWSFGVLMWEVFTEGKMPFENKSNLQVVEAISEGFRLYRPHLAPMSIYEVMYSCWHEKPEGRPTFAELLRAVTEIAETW
Particulars: at 0.1 µM.

In test [7] the target is T1, Tyrosine-protein kinase TXK (Homo sapiens). Particulars: at 1 µM.
For test [8], the target named is Non-receptor tyrosine-protein kinase TYK2 (Homo sapiens) (UniProt P29597). Particulars: at 0.1 µM.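 Also: each value is a mean of the inhibition readings.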
Test [9] has as its target T2, Dual specificity protein kinase TTK (Homo sapiens) (UniProt P33981).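 Also: reported figures are mean TTK inhibition at 1 µM.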
T2 sequence (whole entry): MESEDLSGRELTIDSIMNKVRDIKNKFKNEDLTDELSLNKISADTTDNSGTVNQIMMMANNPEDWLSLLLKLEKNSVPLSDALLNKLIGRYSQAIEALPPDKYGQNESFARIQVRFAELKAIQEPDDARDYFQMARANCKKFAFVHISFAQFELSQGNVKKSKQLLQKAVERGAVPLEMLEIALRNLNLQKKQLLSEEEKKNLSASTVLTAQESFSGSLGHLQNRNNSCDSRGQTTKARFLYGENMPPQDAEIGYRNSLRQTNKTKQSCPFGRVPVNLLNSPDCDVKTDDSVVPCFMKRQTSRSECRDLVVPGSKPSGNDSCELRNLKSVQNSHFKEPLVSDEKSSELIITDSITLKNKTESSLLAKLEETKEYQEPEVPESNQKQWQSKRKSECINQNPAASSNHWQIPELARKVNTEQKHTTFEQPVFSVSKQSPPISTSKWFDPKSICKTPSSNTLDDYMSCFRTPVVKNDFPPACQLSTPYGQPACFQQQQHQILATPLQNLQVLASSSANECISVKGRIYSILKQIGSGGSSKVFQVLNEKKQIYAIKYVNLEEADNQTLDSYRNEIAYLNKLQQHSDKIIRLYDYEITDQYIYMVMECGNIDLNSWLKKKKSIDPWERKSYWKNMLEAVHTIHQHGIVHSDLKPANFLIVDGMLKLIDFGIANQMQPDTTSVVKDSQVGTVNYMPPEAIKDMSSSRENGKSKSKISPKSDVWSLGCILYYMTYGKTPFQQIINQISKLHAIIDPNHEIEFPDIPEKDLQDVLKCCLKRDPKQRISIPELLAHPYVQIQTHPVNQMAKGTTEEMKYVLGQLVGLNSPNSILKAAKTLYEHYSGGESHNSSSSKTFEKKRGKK
Particulars: at 1 µM.

The target in test [10] is T3, Aurora kinase A (Homo sapiens) (UniProt O14965).
T3 sequence (whole entry): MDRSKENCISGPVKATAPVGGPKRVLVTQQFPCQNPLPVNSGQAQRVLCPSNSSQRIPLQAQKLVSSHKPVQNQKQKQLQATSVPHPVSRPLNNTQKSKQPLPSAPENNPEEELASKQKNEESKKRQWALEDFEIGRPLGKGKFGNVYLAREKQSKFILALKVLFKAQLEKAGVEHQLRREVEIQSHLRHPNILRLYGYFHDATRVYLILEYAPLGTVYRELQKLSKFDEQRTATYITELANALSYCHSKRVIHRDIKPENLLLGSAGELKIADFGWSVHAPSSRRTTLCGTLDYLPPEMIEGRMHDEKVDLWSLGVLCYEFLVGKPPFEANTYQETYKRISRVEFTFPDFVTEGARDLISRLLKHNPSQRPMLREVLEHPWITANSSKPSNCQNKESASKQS
Particulars: at 0.1 µM.

In test [11] the target is T3, Aurora kinase A (Homo sapiens). Particulars: at 1 µM.
For test [12], the target named is Aurora kinase B (Homo sapiens) (UniProt Q96GD4). Particulars: at 0.1 µM.
Chain of Aurora kinase B (Homo sapiens) (Q96GD4 whole entry): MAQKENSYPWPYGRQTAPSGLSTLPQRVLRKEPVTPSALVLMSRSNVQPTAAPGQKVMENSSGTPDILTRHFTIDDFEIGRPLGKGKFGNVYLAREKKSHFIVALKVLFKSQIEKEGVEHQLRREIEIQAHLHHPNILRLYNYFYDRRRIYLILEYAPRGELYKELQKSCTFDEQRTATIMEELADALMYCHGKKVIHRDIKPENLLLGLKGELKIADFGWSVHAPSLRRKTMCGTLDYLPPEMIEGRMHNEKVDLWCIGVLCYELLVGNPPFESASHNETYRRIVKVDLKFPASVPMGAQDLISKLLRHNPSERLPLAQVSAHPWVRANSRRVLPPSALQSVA
Test [13] shares this target. Particulars: at 1 µM.
The target of test [14] is T4, Aurora kinase C (Homo sapiens) (UniProt Q9UQB9).
T4 sequence (whole entry): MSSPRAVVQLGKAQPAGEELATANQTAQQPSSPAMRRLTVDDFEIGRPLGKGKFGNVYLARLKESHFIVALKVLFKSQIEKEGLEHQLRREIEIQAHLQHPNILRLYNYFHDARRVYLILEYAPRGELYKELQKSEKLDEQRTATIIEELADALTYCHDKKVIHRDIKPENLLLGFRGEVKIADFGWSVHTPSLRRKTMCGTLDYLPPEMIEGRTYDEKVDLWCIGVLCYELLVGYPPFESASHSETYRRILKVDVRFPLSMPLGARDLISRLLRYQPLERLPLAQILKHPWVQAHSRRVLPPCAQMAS
Particulars: at 0.1 µM.

The target in test [15] is T4, Aurora kinase C (Homo sapiens). Particulars: at 1 µM.
Test [16] addresses Serine/threonine-protein kinase 10 (Homo sapiens) (UniProt O94804). Particulars: at 0.1 µM.
For test [17] the target is unchanged. Particulars: at 1 µM.
The target in test [18] is T5, Mitogen-activated protein kinase kinase kinase kinase 2 (Homo sapiens) (UniProt Q12851).
T5 sequence (whole entry): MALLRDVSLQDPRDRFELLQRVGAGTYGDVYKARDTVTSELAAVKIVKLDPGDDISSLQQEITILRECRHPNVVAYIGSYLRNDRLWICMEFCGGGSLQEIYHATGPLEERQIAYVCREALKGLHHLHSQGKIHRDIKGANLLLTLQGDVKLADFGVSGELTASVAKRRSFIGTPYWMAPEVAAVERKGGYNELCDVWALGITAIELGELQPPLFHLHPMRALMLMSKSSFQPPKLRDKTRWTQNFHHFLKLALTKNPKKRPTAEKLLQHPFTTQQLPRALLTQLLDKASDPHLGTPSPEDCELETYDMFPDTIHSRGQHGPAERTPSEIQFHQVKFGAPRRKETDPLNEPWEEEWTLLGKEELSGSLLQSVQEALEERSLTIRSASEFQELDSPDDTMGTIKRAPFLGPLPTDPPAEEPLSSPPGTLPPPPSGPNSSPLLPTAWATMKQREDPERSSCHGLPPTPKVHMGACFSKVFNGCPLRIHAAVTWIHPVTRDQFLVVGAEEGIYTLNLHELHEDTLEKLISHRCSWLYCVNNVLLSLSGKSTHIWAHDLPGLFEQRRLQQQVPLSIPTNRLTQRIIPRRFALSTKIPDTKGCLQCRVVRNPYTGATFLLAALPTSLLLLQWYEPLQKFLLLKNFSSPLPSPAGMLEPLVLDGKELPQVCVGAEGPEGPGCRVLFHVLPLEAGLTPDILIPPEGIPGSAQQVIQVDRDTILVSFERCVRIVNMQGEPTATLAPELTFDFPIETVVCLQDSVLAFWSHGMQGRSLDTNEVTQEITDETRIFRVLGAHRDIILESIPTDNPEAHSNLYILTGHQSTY
Particulars: at 0.1 µM.

Test [19] addresses T5, Mitogen-activated protein kinase kinase kinase kinase 2 (Homo sapiens). Particulars: at 1 µM.
Test [20] addresses Mitogen-activated protein kinase kinase kinase kinase 4 (Homo sapiens) (UniProt O95819). Particulars: at 0.1 µM.

The term inhibition denotes the change of the read-out against control, counted positive when it falls.

Chain of Mitogen-activated protein kinase kinase kinase kinase 4 (Homo sapiens) (O95819 2-1239 limits assumed): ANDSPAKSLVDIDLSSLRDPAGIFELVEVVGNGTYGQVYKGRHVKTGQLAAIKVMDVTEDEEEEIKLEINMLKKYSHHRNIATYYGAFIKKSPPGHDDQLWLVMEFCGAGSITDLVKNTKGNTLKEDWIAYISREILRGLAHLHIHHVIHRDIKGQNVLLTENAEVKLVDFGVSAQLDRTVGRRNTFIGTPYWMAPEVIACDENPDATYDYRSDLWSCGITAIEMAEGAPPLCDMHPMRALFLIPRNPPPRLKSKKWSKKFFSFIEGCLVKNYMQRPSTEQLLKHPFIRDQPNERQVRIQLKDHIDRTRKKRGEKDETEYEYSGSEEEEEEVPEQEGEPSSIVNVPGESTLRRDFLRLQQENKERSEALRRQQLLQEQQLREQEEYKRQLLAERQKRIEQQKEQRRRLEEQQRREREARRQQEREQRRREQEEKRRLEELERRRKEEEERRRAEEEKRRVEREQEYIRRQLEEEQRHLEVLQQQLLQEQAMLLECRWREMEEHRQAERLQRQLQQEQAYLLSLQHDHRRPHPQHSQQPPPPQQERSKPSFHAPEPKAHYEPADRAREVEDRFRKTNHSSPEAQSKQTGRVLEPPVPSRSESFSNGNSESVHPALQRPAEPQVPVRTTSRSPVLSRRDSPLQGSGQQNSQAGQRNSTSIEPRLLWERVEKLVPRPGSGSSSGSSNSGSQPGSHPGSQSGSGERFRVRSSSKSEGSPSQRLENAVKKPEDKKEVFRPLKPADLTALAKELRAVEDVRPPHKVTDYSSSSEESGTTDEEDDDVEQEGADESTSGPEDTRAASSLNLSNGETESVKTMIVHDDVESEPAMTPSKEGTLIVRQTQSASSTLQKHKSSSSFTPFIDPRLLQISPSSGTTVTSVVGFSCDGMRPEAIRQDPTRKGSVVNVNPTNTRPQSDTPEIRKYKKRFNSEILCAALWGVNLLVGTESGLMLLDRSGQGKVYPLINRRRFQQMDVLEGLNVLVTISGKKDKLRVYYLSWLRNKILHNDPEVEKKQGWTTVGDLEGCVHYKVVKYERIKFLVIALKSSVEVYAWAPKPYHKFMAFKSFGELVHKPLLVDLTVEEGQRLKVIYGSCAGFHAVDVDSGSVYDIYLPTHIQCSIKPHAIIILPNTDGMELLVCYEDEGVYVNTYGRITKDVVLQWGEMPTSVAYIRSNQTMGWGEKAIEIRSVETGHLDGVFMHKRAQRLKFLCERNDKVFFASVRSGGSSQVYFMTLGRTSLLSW
Chain of High affinity nerve growth factor receptor (Homo sapiens) (P04629 33-796 limits assumed): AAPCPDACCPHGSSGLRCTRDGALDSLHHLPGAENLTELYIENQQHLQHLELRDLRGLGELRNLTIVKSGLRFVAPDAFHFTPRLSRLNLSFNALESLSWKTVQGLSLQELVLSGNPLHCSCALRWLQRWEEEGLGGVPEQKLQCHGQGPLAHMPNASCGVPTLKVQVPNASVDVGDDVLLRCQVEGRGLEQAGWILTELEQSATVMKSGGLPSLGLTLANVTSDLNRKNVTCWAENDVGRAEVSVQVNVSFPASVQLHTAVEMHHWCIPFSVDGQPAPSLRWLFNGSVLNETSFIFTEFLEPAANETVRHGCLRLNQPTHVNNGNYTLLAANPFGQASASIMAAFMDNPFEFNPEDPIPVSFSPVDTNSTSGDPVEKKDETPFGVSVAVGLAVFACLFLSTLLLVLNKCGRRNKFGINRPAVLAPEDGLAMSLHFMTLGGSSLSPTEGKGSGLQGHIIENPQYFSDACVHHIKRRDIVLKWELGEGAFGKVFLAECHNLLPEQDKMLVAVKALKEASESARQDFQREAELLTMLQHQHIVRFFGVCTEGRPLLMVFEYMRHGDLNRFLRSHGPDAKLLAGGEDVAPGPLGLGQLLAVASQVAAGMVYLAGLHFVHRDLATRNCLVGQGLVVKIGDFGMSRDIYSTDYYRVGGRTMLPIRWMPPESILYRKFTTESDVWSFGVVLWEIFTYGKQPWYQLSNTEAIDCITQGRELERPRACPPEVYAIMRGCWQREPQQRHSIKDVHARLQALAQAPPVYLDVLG
Chain of BDNF/NT-3 growth factors receptor (Homo sapiens) (Q16620 32-822 limits assumed): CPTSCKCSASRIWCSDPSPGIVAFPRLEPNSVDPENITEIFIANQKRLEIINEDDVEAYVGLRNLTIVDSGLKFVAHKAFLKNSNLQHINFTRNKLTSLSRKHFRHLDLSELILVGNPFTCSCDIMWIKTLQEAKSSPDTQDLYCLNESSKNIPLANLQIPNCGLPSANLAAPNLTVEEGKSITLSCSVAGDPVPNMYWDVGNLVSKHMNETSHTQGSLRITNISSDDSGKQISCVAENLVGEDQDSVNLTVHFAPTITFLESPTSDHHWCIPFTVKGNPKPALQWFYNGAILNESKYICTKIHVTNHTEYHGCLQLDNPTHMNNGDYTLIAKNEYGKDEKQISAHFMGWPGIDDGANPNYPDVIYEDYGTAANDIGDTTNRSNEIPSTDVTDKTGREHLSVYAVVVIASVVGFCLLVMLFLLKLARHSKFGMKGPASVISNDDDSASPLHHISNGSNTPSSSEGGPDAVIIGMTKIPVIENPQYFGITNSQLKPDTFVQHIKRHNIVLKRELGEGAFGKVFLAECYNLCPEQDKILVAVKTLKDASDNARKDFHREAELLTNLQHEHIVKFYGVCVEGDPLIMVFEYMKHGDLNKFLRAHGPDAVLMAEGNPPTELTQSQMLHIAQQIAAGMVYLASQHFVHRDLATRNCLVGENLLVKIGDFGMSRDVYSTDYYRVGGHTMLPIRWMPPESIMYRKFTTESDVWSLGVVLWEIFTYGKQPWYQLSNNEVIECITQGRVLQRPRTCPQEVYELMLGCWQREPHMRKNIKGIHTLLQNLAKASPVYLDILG
Chain of Serine/threonine-protein kinase 10 (Homo sapiens) (O94804 whole entry, looked up): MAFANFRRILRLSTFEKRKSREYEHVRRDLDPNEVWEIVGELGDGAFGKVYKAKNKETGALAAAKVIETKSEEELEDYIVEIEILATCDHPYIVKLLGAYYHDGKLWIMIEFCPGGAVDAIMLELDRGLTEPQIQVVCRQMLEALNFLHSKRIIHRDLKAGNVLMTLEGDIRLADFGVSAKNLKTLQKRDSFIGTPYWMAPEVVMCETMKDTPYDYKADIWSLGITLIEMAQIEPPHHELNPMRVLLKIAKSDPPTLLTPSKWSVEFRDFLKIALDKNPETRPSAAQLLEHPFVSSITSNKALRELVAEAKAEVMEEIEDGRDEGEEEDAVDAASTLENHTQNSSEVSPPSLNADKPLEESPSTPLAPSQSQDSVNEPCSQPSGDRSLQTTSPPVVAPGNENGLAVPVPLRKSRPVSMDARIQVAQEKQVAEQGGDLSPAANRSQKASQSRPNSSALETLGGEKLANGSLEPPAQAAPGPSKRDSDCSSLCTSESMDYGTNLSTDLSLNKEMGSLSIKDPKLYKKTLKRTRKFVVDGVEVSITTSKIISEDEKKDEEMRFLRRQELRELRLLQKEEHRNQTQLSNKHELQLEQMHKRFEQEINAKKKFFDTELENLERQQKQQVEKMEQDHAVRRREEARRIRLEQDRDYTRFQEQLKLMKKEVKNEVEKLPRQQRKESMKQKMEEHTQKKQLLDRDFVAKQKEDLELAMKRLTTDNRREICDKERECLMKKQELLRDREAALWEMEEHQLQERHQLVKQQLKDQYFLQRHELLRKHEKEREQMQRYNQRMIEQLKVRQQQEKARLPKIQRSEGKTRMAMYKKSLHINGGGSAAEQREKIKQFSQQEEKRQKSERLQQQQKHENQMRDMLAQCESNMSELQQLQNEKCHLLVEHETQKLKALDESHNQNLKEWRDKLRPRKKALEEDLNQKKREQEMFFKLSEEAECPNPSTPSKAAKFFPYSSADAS

For `Cc1ccc(NC(=O)c2ccoc2)cc1-c1ccc(C(=O)NCC2CC2)cc1`, the inhibition in test [1] was 1.15%; in test [2], 2.58%; in [3] it was 1.82%; in [4], 2.37%; in [5] it was 0.07%; in test [6] it was -0.38%. For the same compound, the inhibition in test [7] is 2.18%; in test [8], -3.59%; in [9] it was 4.41%; in test [10] it was 2.28%; in test [11], 2.57%; in [12] it was 1.19%. The inhibition is 4.85% in [13]; 1.82% in test [14]; 1% in [15]; 2.73% in test [16]; 5.18% in test [17]; -0.94% in [18]. For the same compound, the inhibition in [19] is 0.39%; in test [20], 0.77%.
Consider `CCc1ccc(Oc2nccc(-c3c(-c4ccc(F)cc4)ncn3C3CCNCC3)n2)cc1`, for which the inhibition in test [1] turned out to be 3.03%; in [2], 1.6%; in test [3], 2.36%; in [4], 1.82%; in test [5], 3.29%; in test [6], 6.85%. For the same compound, the inhibition in [7] turned out to be 4.56%; in test [8], 1.68%; in test [9], 4.86%; in test [10], 3.7%; in [11] it was 2.66%; in [12] it was 3.48%. Further, the inhibition in [13] was determined as 2.75%; in test [14], 1.29%; in test [15], 3.88%; in test [16] it was 4.86%; in test [17] it was 8.03%; in [18], 1.71%. Besides, the inhibition in [19] came to 15.4%; in test [20] it was 2.58%.
As for `Fc1ccc(-c2c(-c3ccncc3)nc3n2CCS3)cc1`, the inhibition is -0.43% in test [1]; 1.79% in test [2]; -0.01% in test [3]; 3.54% in test [4]; 1.8% in [5]; -1.56% in test [6]. The inhibition in test [7] is 0.44%; in test [8] it was -0.68%; in test [9], 4.17%; in [10], -2.71%; in test [11], 2.75%; in test [12], -0.21%. The inhibition was 1.83% in [13]; -4.05% in test [14]; -8.58% in test [15]; -1.08% in test [16]; 7.95% in test [17]; 1.02% in [18]. The inhibition in test [19] amounted to 3.03%; in [20], 4.23%.
As to `COc1cc(C)c(N(C)C(=O)CN(C)C)cc1Nc1nc(Nc2cccc(F)c2C(N)=O)c2cc[nH]c2n1`, the inhibition in test [1] is 1.31%; in [2] it was 0.94%; in [3] it was -2.87%; in [4] it was 1.87%; in test [5], -1.19%; in test [6], -1.41%. Further, the inhibition in test [7] was -0.09%; in [8] it was 0.02%; in test [9], 25.7%; in test [10] it was -0.3%; in test [11], -1.19%; in test [12], -3.04%. Moreover, the inhibition is -0.55% in test [13]; -3.75% in test [14]; 4.56% in test [15]; 1.37% in test [16]; 2.05% in [17]; 2.17% in [18]. The values for the inhibition in test [19] and in [20] were 3.67% and 0.4%, respectively.
